In PubChem BioAssay (NCI):
The panel holds about 83,000 compounds, 20% with a hit somewhere; the sample as a whole holds those more often.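 Growth was measured after 48 h exposure to one concentration of compound in 96-well plates. Values under 10 count as active.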 Activity calls are given as the source filed them.

test system: HL-60(TB) leukemia; assay: NCI-60 one-dose screen, 48 h (100 = growth as untreated, 0 = no growth, -100 = all killed); settings: 10 µM unless noted

Compound	growth
O=C1/C(=C\c2c[nH]c3ccccc23)c2ccccc2N1c1c(Cl)cccc1Cl	-7.81% (active)
CCCCC1COc2cccc3c(SCC(=O)N(C)c4cccc5ccccc45)cc[n+]1c23 (stereo not given)	89.8% (inactive)
COc1ccc(C(C)=O)cc1S(N)(=O)=O	74.7% (inactive)
CCOc1ccc(-c2nc3ccc(-c4nc5ccc(N6CCN(C)CC6)cc5[nH]4)cc3[nH]2)cc1OCC	24.8% (inactive)
COc1ccc(C/C(C)=C(/c2ccc(OCCN3CCCCCC3)cc2)c2ccc(OC(=O)c3ccccc3)cc2)cc1	68.7% (inactive)
O=C(Nc1nc(Cl)nc(Nc2ccc(N3CCOCC3=O)cc2)n1)c1ccc(Cl)s1	68.7% (inactive)
Cc1nc2c(c(-c3ccccc3)n1)Cc1c(ccc3ccccc13)O2	103% (inactive)
COc1ccc(C(=O)N2NC(=O)/C(=C/c3cn(-c4ccccc4)nc3-c3ccccc3)N=C2c2ccccc2)cc1	103% (inactive)
CCc1c(C)c2ccc(OCC(=O)N=Nc3c(O)[nH]c4ccccc34)c(C)c2oc1=O	-22.3% (active)
Cc1cc(O)c(C2=NN(c3ccc(S(N)(=O)=O)cc3)C(c3ccccc3O)C2)cc1Cl (stereo not given)	-35.4% (active)
C=C(C)[C@H]1CC/C(C)=C/CC[C@]2(C)O[C@H]2CC/C(COC(=O)[C@@H](OC(C)=O)[C@H](NC(=O)c2ccccc2)c2ccccc2)=C\[C@@H]1O	91% (inactive)
CCC(CC)NCCCCCNc1cc(OC)cc2cccnc12	110% (inactive)
NC1=NN=C(N)C1=Cc1cc2ccccc2n2nnnc12	96.8% (inactive)
O=c1c2cc(F)ccc2sc2c(NCCN3CCCC3)nc3ccccc3c12	91.9% (inactive)
CCCCCCCCCCCCNC(=O)[C@H]1CSC(c2cc3ccccc3s2)N1 (stereo not given in full)	-33.3% (active)
Cc1cccc(NC(=O)Cn2cc(CN3CCN(c4ccnc5cc(Cl)ccc45)CC3)nn2)c1	89.1% (inactive)
CC(=O)C1N=NCC1c1ccccc1 (stereo not given)	96.8% (inactive)
CN1C(=O)C2(SCC(C(=O)NCc3ccccc3)N2C(=O)C2CCCCC2)c2ccccc21 (stereo not given)	80.4% (inactive)
O=C(N/N=C/c1ccc([N+](=O)[O-])o1)c1ccc(O)cc1	19.8% (inactive)
Clc1ccccc1N=Cc1ccc2c(c1)OCO2	94.6% (inactive)

Compound	growth
COc1ccc(-c2nc3sc(-c4ccccc4)c(-c4ccccc4)n3c2/C=C/c2ccc(F)cc2)cc1	105% (inactive)
O=C1CN(CCN2CC(=O)NC(=O)C2)CC(=O)N1	88% (inactive)
CN(C)CCCn1c2c(c3cc(-c4ccco4)ccc3c1=O)C(=O)c1ccccc1-2	93.1% (inactive)
COc1nc2ccccc2cc1/C=C1/C=C(c2ccccc2)NC1=O	-8.46% (active)
C=CC(=O)Nc1cc2c(Nc3ccc(F)c(Cl)c3)ncnc2cc1OCCCN1CCOCC1	-26.7% (active)
CCN(CC)c1ccc(/C=N\NC(=O)c2cccc(Nc3ccnc(C(F)(F)F)c3)c2)c(O)c1	69.2% (inactive)
COc1ccc(C(=O)c2cc3c(OC)c(OC)c(OC)cc3[nH]2)cc1	36.1% (inactive)
COc1cc2nnn3c4ncccc4c(N=O)c3c2cc1OC	-31.5% (active)
Cc1c(O)c(=O)ccn1C1CCC(CC2CCC(n3ccc(=O)c(O)c3C)CC2)CC1 (stereo not given)	-0.371% (active)
Cc1cc(O)cc(-c2c(-c3ccnc(-c4cccnc4)c3)cnn2C)c1	46% (inactive)
NCCN1CCNCC1	97.6% (inactive)
O=C(CN1CCNCC1)N1CCOCC1	68.5% (inactive)
CC[C@H]1OC(=O)[C@H](C)[C@@H](O[C@H]2C[C@@](C)(OC)[C@@H](O)[C@H](C)O2)[C@H](C)[C@@H](O[C@@H]2O[C@H](C)C[C@H](N(C)C)[C@H]2O)[C@](C)(O)C[C@H](C)CN(C)[C@H](C)[C@@H](O)[C@]1(C)O	89.9% (inactive)
NC1=C(Cl)C(=O)c2ccc(S(N)(=O)=O)cc2C1=O	3.12% (active)
CC(C)(CCN=C(N)Nc1ccccn1)c1ccc(C(F)(F)F)cc1	-52.7% (active)
O=C(Cn1ccnc1)Nc1ccc(-c2nc3ccccc3s2)cc1	77.3% (inactive)
CC[n+]1c(C)ccc2cc(C)ccc21	87% (inactive)
CC(C)(C)C(=O)OCOP(=O)(OCOC(=O)C(C)(C)C)C1CCCN(OC(=O)c2ccccc2)C1=O (stereo not given)	35.1% (inactive)
CC(=O)c1c[nH]c2ccc(-c3ccnc(Nc4ccc(NC(=O)c5cccc(F)c5)c(CN5CCOCC5)c4)n3)cc12	-24.8% (active)
COCCCNc1nc(NC(=O)c2cc(Br)cc(C(F)(F)F)c2)cc(-c2cccnc2)n1	94.6% (inactive)
